ChEMBL document CHEMBL3988442, “University of Dundee, Small-Polar-MMV Screening Library” (2021)
The campaign covered roughly 69,000 compounds. About 1,000 (1.4%) showed an effect of 50% or more. The sample as a whole holds a higher share of strong results than the screen did.

Tested on: Leishmania donovani
Assay: Leishmania intramacrophage assay
Assay type: functional, organism-based
Parameters: scale not given: in the data most compounds retested in dose-response had high values

COc1ccc2nnc(C(=O)NC3CCCC3)nc2c1
Percent Effect (30.3 µM, […]): 8.289%

CCCS(=O)(=O)N1CCC2(CC1)CN(c1ccccn1)CCO2.O=C(O)C(F)(F)F
Percent Effect (30 µM, 30.03 µM): 10.12%

CS(=O)(=O)Cc1ccc(Cl)cc1NCc1ccccc1F
Percent Effect (30.3 µM, […]): 17.75%

CS(=O)(=O)Cc1ccc(Cl)cc1NCc1cccc(F)c1F
Percent Effect (30.3 µM, […]): 15.72%

CS(=O)(=O)Cc1ccccc1NCc1cc(Cl)ccc1Cl
Percent Effect (30.3 µM, […]): 50.41%

CC(O)CN1CCN(C(=O)c2ccc(N(C)C)nc2)CC1 (stereo not drawn)
Percent Effect (30 µM, 30.03 µM): 21.97%

Cn1ncc(C(=O)N2CCCC(n3cccn3)C2)c1C1CC1 (stereo not drawn)
Percent Effect (30 µM, 30.03 µM): -6.982%

CCN(C(=O)Nc1cccnc1OC)C1CC1
Percent Effect (30 µM, 30.03 µM): 22.39%

COc1ncccc1NC(=O)N(Cc1ccc(C)o1)C1CC1
Percent Effect (30 µM, 30.03 µM): 53.3%

COc1ncccc1NC(=O)N(Cc1ccco1)C1CC1
Percent Effect (30 µM): 6.992%

O=C1CCc2cc(OCCN3CCc4cncnc4C3)ccc2N1
Percent Effect (30.3 µM, […]): 41.19%

CN(Cc1cccc(OC(F)(F)F)c1)Cc1cnn(C)c1
Percent Effect (30.3 µM, […]): 10.05%

CCC(=O)c1ccc(Br)cc1NN1c2cc(Br)ccc2C(=O)C1(C)OC (stereo not drawn)
Percent Effect (30.3 µM, […]): 24.9%

Cc1cccc(=O)n1CCCNc1ncnc2c1CCNCC2
Percent Effect (30.3 µM, […]): 9.317%

Cn1cc(CN2CC[C@@H]3[C@@H](CCC(=O)N3CC3CCNCC3)C2)cn1
Percent Effect (30.3 µM, […]): 16.61%

CCc1c(C)sc2c1c(N)nc(=O)n2CCN(C)C
Percent Effect (30.3 µM, […]): -18.16%

CN(CC(=O)Nc1ccccc1C(=O)NC1CC1)Cc1ccccc1Cl
Percent Effect (30.3 µM, […]): 31.64%

O=C(O)C(F)(F)F.c1ncn(Cc2cnc3n2CCN(Cc2ccsc2)CC3)n1
Percent Effect (30 µM, 30.03 µM): -12.88%

CC(C)c1noc(-c2ccc(NCC3CCCOC3)nc2)n1 (stereo not drawn)
Percent Effect (30.3 µM, […]): 22.02%

COCCN(Cc1ccccc1Cl)c1nc(CCN)nc2ccccc12
Percent Effect (30.3 µM, […]): 98.78%

Cc1cc(N2CCC(N(C)C(=O)c3ccccc3F)CC2)nc(C)n1
Percent Effect (30.3 µM, […]): 35.99%

Cc1ccccc1CCC1CCCN(C(=O)Cc2cc(=O)[nH]c(N)n2)C1 (stereo not drawn)
Percent Effect (30.3 µM, […]): -48.51%

CN(C)CCOCC1CN(Cc2ccsc2)Cc2ccnn2C1.O=C(O)C(F)(F)F.O=C(O)C(F)(F)F.O=C(O)C(F)(F)F (stereo not drawn)
Percent Effect (30 µM, 30.03 µM): 9.716%

Cc1cc(Nc2cnccn2)nc(C2CCCN(CCO)C2)n1 (stereo not drawn)
Percent Effect (30.3 µM, […]): 56.31%

Cc1cccc(OCC2CCCN(C(=O)CN(C)C3CCNCC3)C2)c1 (stereo not drawn)
Percent Effect (30.3 µM, […]): 48.81%

Cc1ccc(C(=O)N(CC2CCCO2)c2ccncc2)o1 (stereo not drawn)
Percent Effect (30.3 µM, […]): 23.81%

CCOc1ccc(C(=O)CCC(=O)N(C)Cc2noc(C)n2)cc1C
Percent Effect (30.3 µM, […]): 4.933%

Cc1ccc(C)c(CSc2nnc(C(N)C(C)C)o2)c1.Cl (stereo not drawn)
Percent Effect (30.3 µM, […]): -13.85%

Cc1cc(N2CCCC(O)(CN(C)C)CC2)nc(-c2ccccc2)n1 (stereo not drawn)
Percent Effect (30.3 µM, […]): 63.47%

CCOCC1CN(C(=O)Cc2ccsc2)Cc2ccnn2C1.O=C(O)C(F)(F)F (stereo not drawn)
Percent Effect (30.3 µM, […]): 51.92%

CC(C)N(C)C(=O)C1CSCN1S(=O)(=O)c1cc(Cl)ccc1Cl (stereo not drawn)
Percent Effect (30.3 µM, […]): 6.679%

O=C(CN(Cc1cccc(F)c1)CC1CCCO1)N1CCCC1 (stereo not drawn)
Percent Effect (30.3 µM, […]): -8.596%

COc1ccccc1-c1ccccc1CC1(C(=O)O)CCNCC1
Percent Effect (30.3 µM, […]): -31.14%

CC(C)C(=O)N1CC[C@H]2N(C)CC[C@@]2(C(=O)Nc2ccccc2)CC1
Percent Effect (30.3 µM, […]): 56.37%

c1ccc(OCCCNCc2cccs2)nc1
Percent Effect (30.3 µM, […]): 58.66%

CCN(CC)C(=O)c1nnn(Cc2ccccc2)c1OC
Percent Effect (30 µM, 30.03 µM): -25.11%

O=C(NCCc1ccc(F)cc1)C1CN(C(=O)Cn2cncn2)C1
Percent Effect (30.3 µM, […]): 19.84%

NCc1ccccc1Sc1ccc(O)cc1.O=C(O)/C=C\C(=O)O
Percent Effect (30.3 µM, […]): 18.14%

CC(Cc1cccc(F)c1)C(=O)NS(=O)(=O)c1ccc(F)cc1 (stereo not drawn)
Percent Effect (30.3 µM, […]): 5.076%

CC(CN1CCOCC1)NC(=O)c1cccc2cn[nH]c12 (stereo not drawn)
Percent Effect (30.3 µM, […]): 18.62%

CN(C)C(=O)c1cc2ncc(C(=O)NC3CCCC3)cc2n1C
Percent Effect (30.3 µM, […]): -2.053%

Cc1ccc(CNC2CCCN(Cc3noc(C4CC4)n3)C2)s1 (stereo not drawn)
Percent Effect (30 µM): 1.737%

Cc1ccsc1CNC1CCCN(Cc2noc(C3CC3)n2)C1 (stereo not drawn)
Percent Effect (30 µM): 29.68%

Cc1ncccc1CNC1CCCN(Cc2noc(C3CC3)n2)C1 (stereo not drawn)
Percent Effect (30 µM): 51.55%

Cc1ccc(N2CCCC(NCc3ccc(C)o3)C2)nn1 (stereo not drawn)
Percent Effect (30 µM, 30.03 µM): 1.465%

CCc1cc(N2CCC(NCc3ccc(C)o3)CC2)ncn1
Percent Effect (30.3 µM, […]): 57.16%

CCc1cc(N2CCC(Nc3ccc(Cl)cn3)CC2)ncn1
Percent Effect (30.3 µM, […]): 39.5%

COc1c(CNCCNC(=O)c2ccccc2)c(C)nn1C.Cl
Percent Effect (30 µM): 37.81%

Cc1nc(C)n(CC2CCCCN2CCOc2cccc(C#N)c2)n1 (stereo not drawn)
Percent Effect (30 µM): 14.77%

Cc1noc(C(C)N2CCN(c3ncnc4sccc34)CC2)n1 (stereo not drawn)
Percent Effect (30.3 µM, […]): 61.64%

CCc1noc(C(C)N2CCN(c3ncnc4sccc34)CC2)n1 (stereo not drawn)
Percent Effect (30.3 µM, […]): 17.92%

Cc1noc(C(C)N2CCN(c3ncnc4ccccc34)CC2)n1 (stereo not drawn)
Percent Effect (30.3 µM, […]): -13.38%

Cc1cnn(C2CCCN(C(=O)c3cc[nH]n3)C2)c1 (stereo not drawn)
Percent Effect (30.3 µM, […]): 9.905%

CCC(CN1CCCC1)NC(=O)C1(c2cccc(F)c2)CC1.O=C(O)CC(O)(CC(=O)O)C(=O)O (stereo not drawn)
Percent Effect (30.3 µM, […]): 43.99%

CCC(CN1CCCC1)NC(=O)C1(c2ccc(F)cc2)CC1 (stereo not drawn)
Percent Effect (30.3 µM, […]): 52.84%

CCC(CN1CCCCC1)NC(=O)C1(c2ccc(F)cc2)CC1.O=C(O)CC(O)(CC(=O)O)C(=O)O (stereo not drawn)
Percent Effect (30.3 µM, […]): 18.07%

COCCCN1CCCN(C(C)c2nc(C3CC3)no2)CC1 (stereo not drawn)
Percent Effect (30 µM, 30.03 µM): 35.53%

CCOc1ccc(C(=O)N(C)Cc2nccn2CC(F)(F)F)cc1
Percent Effect (30.3 µM, […]): 3.454%

CCC(C)c1ccc(NC(=O)C2CCN(C(=O)N(C)C)CC2)cc1 (stereo not drawn)
Percent Effect (30.3 µM, […]): 18.48%

CCOc1ccnc(N2CCN(C(=O)c3ccncc3)CC2)n1
Percent Effect (30 µM): -11.04%

Cn1cc(CN2CCC3(CC2)CC(c2ccncc2)C(=O)N3)cn1.O=C(O)C(F)(F)F.O=C(O)C(F)(F)F (stereo not drawn)
Percent Effect (30 µM, 30.03 µM): 3.212%

COc1ccccc1CCN1CCCC(CN(C)Cc2cc(C)n[nH]2)C1 (stereo not drawn)
Percent Effect (30.3 µM, […]): 19.41%

Cc1nc[nH]c1CN(C)CC1CCCN(CCc2ccc(Cl)cc2)C1 (stereo not drawn)
Percent Effect (30 µM, 30.03 µM): 95.69%

Cc1nc[nH]c1CN1CCC(C2CCN(CCc3ccccc3)C2)CC1 (stereo not drawn)
Percent Effect (30.3 µM, […]): 22.99%

Cc1nc(C)n(CC2CCCN(CCc3ccncc3)C2)n1 (stereo not drawn)
Percent Effect (30 µM, 30.03 µM): 27.42%

CN(Cc1cccc(O)c1)CC1CCCN(CCc2ccc(Cl)cc2)C1 (stereo not drawn)
Percent Effect (30 µM, 30.03 µM): 95.8%

CCN(CC1CCCN(CCc2cccc(OC)c2)C1)C(=O)CN(C)C (stereo not drawn)
Percent Effect (30.3 µM, […]): 48.28%

Cc1cc(CN2CCC(C3CCN(CCc4ccccc4)C3)CC2)[nH]n1 (stereo not drawn)
Percent Effect (30.3 µM, […]): 16.23%

COc1ccc(CCN2CCCC(CN(C)Cc3[nH]cnc3C)C2)cc1 (stereo not drawn)
Percent Effect (30.3 µM, […]): -2.681%

CCOCCC(=O)N(C)Cc1noc(C(C)C)n1
Percent Effect (30.3 µM, […]): 0.5615%

COc1cccc(OCC2CCCN(C(=O)c3ncc(F)cc3F)C2)c1 (stereo not drawn)
Percent Effect (30.3 µM, […]): 9.755%

Cc1ccc(-c2cnnc(N3CCCC3c3nonc3C)n2)o1 (stereo not drawn)
Percent Effect (30.3 µM, […]): 17.41%

Cc1ccc(OCC(=O)Nc2ncccc2OC(F)F)cc1
Percent Effect (30.3 µM, […]): 23.14%

Cc1ccc(C(=O)NCCCNc2ccc(C(F)(F)F)cn2)cc1
Percent Effect (30 µM): 23.85%

Cc1noc(CN2CCN(C(=O)N(C)C)CC2)n1
Percent Effect (30 µM): 8.701%

COc1cccc2c1OCC(NC(=O)NCCC(N)=O)C2 (stereo not drawn)
Percent Effect (30.3 µM, […]): -3.86%

CC1CCC(NCCCN2CCOCC2)CC1 (stereo not drawn)
Percent Effect (30.3 µM, […]): 41.59%

Cc1ccc(C)c(-n2ncc(C(=O)NCC3COC(C)(C)O3)c2N)c1 (stereo not drawn)
Percent Effect (30.3 µM, […]): 6.712%

c1csc(CN2CCCN(c3ccc(Cn4ccnc4)cn3)CC2)c1
Percent Effect (30.3 µM, […]): 43.35%

OC1CCN(C2CCN(c3ccc(Cn4ccnc4)cn3)CC2)CC1
Percent Effect (30.3 µM, […]): 61.02%

c1cn(Cc2ccc(N3CCCN(C4CCCC4)CC3)nc2)cn1
Percent Effect (30.3 µM, […]): 60.72%

CC1CCN(c2ccc(CNC(=O)NCCn3ccnc3)cn2)CC1
Percent Effect (30.3 µM, […]): -10.4%

Fc1ccc(N2CCCN(c3ccc(Cn4ccnc4)cn3)CC2)cc1
Percent Effect (30.3 µM, […]): 41.56%

CN(CC1CCN(c2ccccc2)C1)c1ccc(Cn2ccnc2)cn1 (stereo not drawn)
Percent Effect (30.3 µM, […]): -5.433%

CC(=O)NC1CCN(C(=O)c2cnc(COc3ccccc3)nc2O)C1 (stereo not drawn)
Percent Effect (30.3 µM, […]): 6.861%

Cc1ccc(CN2CCc3onc(COc4cccnc4)c3C2)s1.O=C(O)C(F)(F)F.O=C(O)C(F)(F)F
Percent Effect (30.3 µM, […]): -45.52%

O=S(=O)(NCc1ccnc(-n2ccnc2)c1)c1cncc(Cl)c1
Percent Effect (30.3 µM, […]): -18.27%

COCCNC(=O)Cn1cc(OCc2ccc(F)cc2)c(=O)cc1CO
Percent Effect (30.3 µM, […]): 27.19%

CO[C@@H]1CCN(c2nnc(C)s2)C[C@@H]1Cc1ccccc1.O=C(O)C(F)(F)F
Percent Effect (30.3 µM, […]): 9.959%

Cc1nnc(N2CC[C@H](OCC3CC3)[C@@H](Cc3ccccc3)C2)s1.O=C(O)C(F)(F)F
Percent Effect (30 µM, 30.03 µM): 51.69%

Cc1nnc(N2CC[C@@H](OCC3CC3)[C@@H](Cc3ccccc3)C2)s1.O=C(O)C(F)(F)F
Percent Effect (30.3 µM, […]): 35.34%

O=C(Nc1cnccn1)[C@@H]1COC[C@H]2CN(C3CCC3)C[C@H]21.O=C(O)C(F)(F)F
Percent Effect (30.3 µM, […]): -10.65%

CCc1nnc(Nc2cccc(C3CCN(CCO)CC3)n2)s1
Percent Effect (30 µM, 30.03 µM): 20.13%
